Assay results as given in PubChem BioAssay (NCATS).
Where “and” joins values, the source holds several entries; their conditions need not be identical. Equal values may be shown once. Inconclusive results are not listed. Entries that show only a call come without a potency. Calls of active or inactive are those of the source. Unless noted, the call rests on the fitted dose curve; in most records, active means well fitted curve in the direction sought with a large enough effect; inconclusive means small, poorly fitted or top-dose-only effect, or another doubt; inactive means no such curve, though single readings can be large; an effect the other way counts as inactive or inconclusive.

Experiments:
[1] = biological target: Cytochrome P450 2C9 (Homo sapiens) (UniProt P11712); test: Cytochrome P450 family 2 subfamily C member 9 (CYP2C9) small molecule antagonists: luciferase biochemical (cell-free) qHTS assay (AID 1645842; active means well fitted curve in the direction sought with a large enough effect in the repeat runs; an effect the other way counts as inactive or inconclusive; further: nearly all actives have a fitted effect of over 55% in size; further: potency means the concentration at half of the fitted maximal effect)
Outline: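 P450-Glo CYP2C9 system: proluciferin substrate with enzyme in mix containing 0.4% BSA, 10 min at room temperature, then NADPH regeneration solution added and incubated 1 h at 37C. Detection reagent stopped reaction; luminescence read after 20 min as RLU.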

Papain (Carica papaya) = Papain (Carica papaya) (UniProt P00784); test: Primary qHTS assay for inhibitors of the protease papain (AID 1645873);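 further: papain turnover of Z-FR-AMC read as the AMC fluorescence gain over 10 min; series mostly up to about 50 µM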
[2] = Primary qHTS for inhibitors of nuclear receptor binding SET domain protein 2 (NSD2) in an isogenic RCH-ACV NSD2 p.E1099K mutant (9B) (AID 1645876); further: nearly all actives have a fitted effect of over 70% in size; further: potency means the concentration at half of the fitted maximal effect
[3] = Primary qHTS for inhibitors of nuclear receptor binding SET domain protein 2 (NSD2) in an RCH-ACV wild type WT cells (2C) (AID 1645877); further: nearly all actives have a fitted effect of over 70% in size; further: potency means the concentration at half of the fitted maximal effect

Chain of Papain (Carica papaya) (P00784 whole entry, looked up, the tested form may be a part): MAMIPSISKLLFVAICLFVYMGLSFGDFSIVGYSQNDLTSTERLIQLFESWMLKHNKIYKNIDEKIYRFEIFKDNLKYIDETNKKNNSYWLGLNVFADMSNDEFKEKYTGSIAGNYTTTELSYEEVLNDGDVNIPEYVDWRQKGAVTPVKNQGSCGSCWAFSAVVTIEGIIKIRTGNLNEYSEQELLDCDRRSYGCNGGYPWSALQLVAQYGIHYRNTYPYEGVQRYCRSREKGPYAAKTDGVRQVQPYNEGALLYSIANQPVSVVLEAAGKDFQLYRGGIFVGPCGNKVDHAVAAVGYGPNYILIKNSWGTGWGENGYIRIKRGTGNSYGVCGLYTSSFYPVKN
Chain of Cytochrome P450 2C9 (Homo sapiens) (P11712 whole entry, looked up): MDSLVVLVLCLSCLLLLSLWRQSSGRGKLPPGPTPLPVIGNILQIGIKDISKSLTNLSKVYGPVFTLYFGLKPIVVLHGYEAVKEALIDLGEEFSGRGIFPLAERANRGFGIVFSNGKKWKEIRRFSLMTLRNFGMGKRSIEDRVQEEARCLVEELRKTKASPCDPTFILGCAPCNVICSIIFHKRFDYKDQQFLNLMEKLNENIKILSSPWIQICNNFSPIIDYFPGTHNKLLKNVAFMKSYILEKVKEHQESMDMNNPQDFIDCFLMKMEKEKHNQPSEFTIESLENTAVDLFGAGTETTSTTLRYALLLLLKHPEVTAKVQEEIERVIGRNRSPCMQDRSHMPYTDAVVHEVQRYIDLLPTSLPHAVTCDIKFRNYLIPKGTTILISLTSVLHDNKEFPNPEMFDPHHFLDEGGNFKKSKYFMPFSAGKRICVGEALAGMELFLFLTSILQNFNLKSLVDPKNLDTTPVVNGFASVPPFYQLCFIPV

In the case of `O=C1CCC(N2C(=O)c3ccccc3C2=O)C(=O)N1` (centres undefined), the Potency [1] is reported as “inactive”, the Potency (Papain (Carica papaya)) is reported as “inactive” and the Potency [2] is reported as “inactive”. For the same compound, the Potency [3] was “inactive”.
For `CCCC(CCC)C(=O)O`, the Potency [1] was “inactive”, the Potency (Papain (Carica papaya)) was “inactive” and the Potency [2] was “inactive”. For the same compound, the Potency [3] was “inactive”.
For `COc1ccc([C@@H]2CC(=O)c3c(O)cc(O[C@@H]4O[C@H](CO[C@@H]5O[C@@H](C)[C@H](O)[C@@H](O)[C@@H]5O)[C@@H](O)[C@H](O)[C@@H]4O)cc3O2)cc1O`, the Potency [1] was “inactive”.
For `COc1ccc(CCN2CCN(CCCc3ccccc3)CC2)cc1OC`, the Potency [1] was “inactive”, the Potency [2] was “inactive” and the Potency [3] was “inactive”.
For `CNC(=O)c1ccccc1Sc1ccc2c(/C=C/c3ccccn3)n[nH]c2c1`, the Potency [1] was 3.47 µM (active), the Potency [2] was 750 nM (active) and 916 nM (active) and 4.17 µM (active) and the Potency [3] was 531 nM (active) and 1.03 µM (active) and 833 nM (active).
For `O=C(O)COCCN1CCN(C(c2ccccc2)c2ccc(Cl)cc2)CC1` (centres undefined), the Potency (Papain (Carica papaya)) was “inactive”.
With `O=NN(CCCl)C(=O)NCCCl` the Potency (Papain (Carica papaya)) was “inactive”, the Potency [2] was “inactive” and the Potency [3] was “inactive”.
For `CCC(C)N(C)C(=O)c1cc2ccccc2c(-c2ccccc2Cl)n1` (centres undefined), the Potency (Papain (Carica papaya)) was “inactive”.
In the case of `CCOc1ccn(-c2ccc(F)cc2)c(=O)c1C(=O)Nc1ccc(Oc2ccnc(N)c2Cl)c(F)c1`, the Potency [1] is reported as “inactive”, the Potency [2] is reported as 7.28 µM (active) and 11.8 µM (active) and the Potency [3] is reported as 8.17 µM (active) and 7.42 µM (active).
With `COc1ccccc1-c1cccc(-c2c(O)c3cc(C#N)c(Cl)cc3[nH]c2=O)c1` the Potency [1] was 35.5 µM (active), the Potency [2] was “inactive” and the Potency [3] was “inactive”.
In the case of `O=C(NOC[C@H](O)CO)c1ccc(F)c(F)c1Nc1ccc(I)cc1F`, the Potency [1] is reported as 16.9 µM (active), the Potency [2] is reported as “inactive” and the Potency [3] is reported as “inactive”.
